# Measurements reported in PubChem BioAssay AID492965 (The Scripps Research Institute Molecular Screening Center, 2010).
# Among all 1,100 compounds or so, about 100 (9.1%) were called active. A selection follows. A number with no mark means an inactive call.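 How the source made its calls: active means inhibition above a per-plate limit, the mean inhibition of that plate's test compounds plus 3 SD (cut at about 25% in these data); inactive means the rest.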
# Assay: ATP-evoked calcium inhibition in parental CHO, counter-screen for OX1R antagonist project, cell-based, fluorescence, CHO-K1, triplicate (AID 492965);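 further: 0% = ATP challenge with DMSO and 100% = DMSO without ATP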
# Settings: parental CHO-K1, ATP-induced calcium, Fluo-8 fluorescence; at 5.6 µM; active compounds read high
row,SMILES,inhibition
1,CCCCC(=O)NNC(=S)NC(=O)C(c1ccccc1)c1ccccc1,34.8% (active)
2,O=C1c2ccccc2S(=O)(=O)N1CC(O)Cn1c2ccccc2c2ccccc21 (stereo not given),4.28%
3,CCc1ccccc1OCC(=O)Nc1ccc(C)c(S(=O)(=O)N2CCCCCC2)c1,2.45%
4,Cc1ccc(S(=O)(=O)N2CCN(c3ncnc4ccccc34)CC2)cc1,50.8% (active)
5,CC(C)(C)NC(=O)CN(C(=O)c1csnn1)c1ccccc1-c1ccccc1,-0.67%
6,CCCN(CC(=O)Nc1ccccc1OC)C(=O)CCC(=O)c1ccc(F)cc1,-5.67%
7,Cn1c(N)c(C(=O)COC(=O)c2ccc3ccccc3c2)c(=O)n(C)c1=O,1.91%
8,COc1ccc2[nH]cc(/C=C(/C#N)S(=O)(=O)c3ccccc3)c2c1,-11.6%
9,CC1(C)C2CC=C(/C=N/NC(=O)C3CC3)C1C2 (stereo not given),-15%
10,CCC(=O)N(C)C(c1ccccc1Cl)c1nnnn1-c1c(C)cccc1C (stereo not given),-6.17%
11,CCOC(=O)N1CCN(c2cc(C)c([N+](=O)[O-])cc2F)CC1,13.3%
12,N#Cc1nc(-c2cccc3ccccc23)oc1N,-11.2%
13,Cc1ccccc1S(=O)(=O)N1[C@@H](c2cccc(Cl)c2)C(C(=O)O)=CC[C@H]1c1ccc(Cl)cc1,13.3%
14,CCOC(=O)N1CCN(C(=O)c2ccc(S(=O)(=O)Nc3cccc(C(F)(F)F)c3)cc2)CC1,9.17%
15,O=C(NC(Cc1c[nH]c2ccccc12)C(=O)N/N=C/c1ccc(Br)cc1)c1cccs1 (stereo not given),3.66%
16,Cc1ccc(NC(=O)COc2ccc(-n3ccnc3)cc2)cc1Cl,15.7%
17,O=C(CCCN1CCc2[nH]c3ccc(F)cc3c2C1)c1ccc(F)cc1,26.8% (active)
18,C=CCn1c(SCC(=O)Nc2nc3ccccc3s2)nnc1-c1ccccc1O,-4.55%
19,COc1ccccc1CNC(=O)C1CCCN(S(=O)(=O)c2cccc3cccnc23)C1 (stereo not given),-8.22%
20,c1coc(CNc2ncnc3ccccc23)c1,26.1% (active)
21,COc1cccc(/C=N/Nc2cc(C)nc(-c3ccccc3O)n2)c1O,-5.66%
22,Nc1nc(COC(=O)CCC(=O)c2ccc(Cl)cc2)nc(Nc2ccccc2)n1,-7.47%

row,SMILES,inhibition
1,N/C(=N\OC(=O)Nc1ccc(Cl)c(Cl)c1)c1ncc(C(F)(F)F)cc1Cl,14.7%
2,CC(Oc1ccc2ccccc2c1)C(=O)NNC(=S)NC(=O)c1ccco1 (stereo not given),-8.71%
3,Cc1cc(N2CCCC2=O)cc(C)c1S(N)(=O)=O,-0.33%
4,S=c1[nH]nc(-c2cc(-c3ccccc3)n[nH]2)n1/N=C/c1c2ccccc2cc2ccccc12,-7.45%
5,COc1cc2ccccc2cc1C(=O)Nc1ccc(N2CCOCC2)cc1,-8.59%
6,Cc1cc(C(=O)NC2CCCc3c2cnn3-c2cccc(C)c2C)c(C)o1 (stereo not given),34% (active)
7,COc1ccc(/C=C/C(=O)c2ccc(NS(=O)(=O)c3ccc(C)cc3)cc2)cc1O,2.08%
8,CCOC(=O)c1cccc(NC(=O)CN(c2ccc(C)cc2)S(=O)(=O)c2c(C)noc2C)c1,-18.6%
9,N#C/C(=C/c1ccc(N2CCCCC2)o1)C(=O)NCCc1c[nH]c2ccccc12,31.6% (active)
10,CCCc1nc2c(c(=O)c3ccccc3n2C)c(=O)n1C1CCCCCC1,-3.88%
11,O=C(N/N=C/c1sc(N2CCCCC2)nc1-c1cccs1)c1cccnc1,-6.04%
12,COC(=O)c1sccc1NC(=O)CSc1ccccc1NS(=O)(=O)c1cc(Cl)ccc1Cl,8.36%
13,Cc1cc(-c2ccc(C)c(S(=O)(=O)NC(C)Cc3ccco3)c2)on1 (stereo not given),-8.08%
14,Cc1ccc2c(C)c(C(=O)N(C)CCC3CCCCO3)oc2c1C (stereo not given),-10%
15,O=C1C=C(c2ccc(Cl)cc2)C(=O)N1Nc1ccccc1,22.4%
16,CCOC(=O)c1c(-c2ccc(C)cc2C)csc1NC(=O)CSc1nnnn1C,-6.6%
17,O=C(OC1CCOC1=O)c1ccc(-c2nc3ccccc3s2)s1 (stereo not given),10.7%
18,Cc1cccc(NC(=O)Nc2cccc(Oc3c(F)c(F)c(F)c(F)c3F)c2)c1,38.9% (active)
19,CCn1c(SCC(=O)c2ccc3ccccc3c2)nnc1-c1cccs1,-8.88%
20,C/C(N)=C(/C#N)C(=O)COC(=O)c1cc(-c2ccc(C)cc2)nc2ccccc12,-4.89%
21,O=C(N/N=C/c1c(Cl)[nH]c2ccccc12)c1sc2ccccc2c1Cl,10.8%
22,CN(c1ccccc1)S(=O)(=O)c1cccc(NC(=O)Cc2ccc(Cl)cc2)c1,6.81%

row,SMILES,inhibition
1,CC(=O)Nc1cccc(OCC(=O)/C=C2\N(C)c3ccccc3C2(C)C)c1,6.99%
2,CCOc1ccc(CCNC(=O)C(CC)n2nc(C)n3c(cc4sccc43)c2=O)cc1OCC (stereo not given),-2.6%
3,COc1cccc(C(=O)NC(=O)Nc2nc(C)cc(C(F)(F)F)n2)c1,-10.8%
4,CCOc1ccc(/C=C/C(=O)OCC(=O)c2ccccc2OC)cc1OC,-17.5%
5,CCCCCCCC(=O)NC(Nc1ccccc1OC)C(Cl)(Cl)Cl (stereo not given),-10.6%
6,O=C(Cn1[nH]c(=O)c2ccccc2c1=O)Nc1cccc(-c2nnc3n2CCCCC3)c1,-5.39%
7,O=C(Nc1cccc2cccnc12)c1cccc(N2C(=O)CCC2=O)c1,-5.5%
8,COc1ccc(N2CC(C(=O)NCCN3C(=O)S/C(=C\c4cccnc4)C3=O)CC2=O)c(OC)c1 (stereo not given),-8.16%
9,N#C/C(=C1\CCCN1)c1nc(-c2ccccc2)cs1,3.08%
10,O=C(Nc1cccc(NC(=O)N2CCN(c3ccccc3)CC2)c1)N1CCN(c2ccccc2)CC1,6.96%
11,COc1cc(CN2CC(C)CC(C)C2)cc([N+](=O)[O-])c1O (stereo not given),22.2%
12,Cc1cc(C)cc(NC(=O)C2CCCN2S(=O)(=O)c2cccc3cccnc23)c1 (stereo not given),-10.6%
13,CCOc1cc(/C=C(\C#N)c2nc(-c3cccs3)c(NC(C)=O)s2)ccc1O,14.1%
14,COCc1c(C(=O)OCC(=O)Nc2ccc(OC(F)F)cc2)oc2ccccc12,-3.09%
15,CC1CCCN(CC(O)COCc2ccccc2)C1 (stereo not given),-5.68%
16,COc1cccc(/C=N/NC(=O)c2[nH]nc3c2CCc2ccccc2-3)c1O,-10.5%
17,Cc1cccc(NS(=O)(=O)c2cccc(C(=O)NNC(=O)c3ccccc3O)c2)c1,15.6%
18,NC(=O)C1=C[C@@H](c2ccc3c(c2)OCO3)C[C@@H](OCCCCO)O1,-5.99%
19,COc1ccc2sc(-c3ccc(N(C)C)cc3)c(C#CCO)c2c1,-6.95%
20,S=C(NCc1ccc(Cl)cc1)NC12CC3CC(CC(C3)C1)C2,14%
21,N#CC(=C1SC=CS1)c1nc(-c2ccccc2)cs1,-3.94%
